For 25 sequences, binding signal results are on record in publication PMC7819943, “Rice protein-binding microarrays: a tool to detect cis-acting elements near promoter regions in rice”.

Whole data set: some 39,000 sequences, median “fluorescence intensity (a.u.)” near 4,300, cut for the highest 2% near 39,000. The full list was thinned out, with the highest values kept by preference.

This test addresses T1, OsSMF1 (Oryza sativa, UniProt Q6ZLB0 1-436).
T1 sequence: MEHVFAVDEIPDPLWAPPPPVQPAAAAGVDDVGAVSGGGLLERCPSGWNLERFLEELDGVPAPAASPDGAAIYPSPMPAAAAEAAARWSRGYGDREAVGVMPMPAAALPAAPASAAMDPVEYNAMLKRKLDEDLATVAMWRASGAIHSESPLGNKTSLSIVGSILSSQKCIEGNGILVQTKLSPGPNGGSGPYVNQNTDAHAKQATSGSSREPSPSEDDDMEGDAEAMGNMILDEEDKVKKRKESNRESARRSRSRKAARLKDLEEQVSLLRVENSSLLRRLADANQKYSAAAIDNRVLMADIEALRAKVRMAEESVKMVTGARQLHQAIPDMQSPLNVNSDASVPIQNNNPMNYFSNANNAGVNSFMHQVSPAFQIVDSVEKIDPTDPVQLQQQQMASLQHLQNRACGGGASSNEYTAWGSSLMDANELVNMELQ
Nature of the test: protein-binding microarray (RPBM); PBS, 2% BSA, 51.3 ng/ul salmon testes DNA, 50 uM zinc acetate, 200 nM TF, 25 C, 1 h; high values mean tight binding. Conditions: protein: recombinant; tags: N-terminal polyhistidine and DsRed monomer fusion (pET32a); chain copies: 2; label: CyDye5-dUTP incorporated in the synthesized complementary strand; 3' TTTTT single-stranded linker to array surface; dsDNA, one strand shown. The gist of the method:
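Binding signal is reported as fluorescence intensity per feature (arbitrary units) from an Axon 4000B scanner. Incubation used 200 nM of each Ni–NTA-purified, N-terminally polyhistidine- and DsRed-fused transcription factor from E. coli BL21-CodonPlus on a double-stranded custom Agilent array for 1 h at 25 °C, with 50 µM zinc acetate in the buffer, followed by washing.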
On to “CACCTTCTTCAAGCTCCCTCCTCTGAAGCCTCTTCTTCTTCGGAGTCACCTAGTGCAG”, for which the binding signal is 34900 fluorescence intensity (a.u.). The same measure for “ACCGAGTAGATCACTTCCGTGCAAGTTGGTTGACAAGTATCGGAGTCACCTAGTGCAG”: 3480 fluorescence intensity (a.u.); for “TTTTCCAACTTACCTCCTTCATTTTCCACGCGCACATTTTCGGAGTCACCTAGTGCAG”: 65500 fluorescence intensity (a.u.). As to “CATGTTCGTGCGCCGTCACTACAGGCACCTCGCTGTCAACCGGAGTCACCTAGTGCAG”, the binding signal is 40100 fluorescence intensity (a.u.). On to “CGATCGATCGATTGTGAGCACCGAACTCCCTTAATTAGGACGGAGTCACCTAGTGCAG”, for which the binding signal was 3390 fluorescence intensity (a.u.). The same measure for “ATGTCTCGTTATCTCCTAAACATGTCATTACACTGGAAACCGGAGTCACCTAGTGCAG”: 3240 fluorescence intensity (a.u.); for “CTGTATTCATTAGGGTGGGACTGTATACTATAGTTATTATCGGAGTCACCTAGTGCAG”: 3190 fluorescence intensity (a.u.). The same measure for “CTTCAAGAAGGTTACGCTGACAGAACGGCGACAACGTCCGCGGAGTCACCTAGTGCAG”: 3220 fluorescence intensity (a.u.); for “CCGCGTCCGTACTCTCTAGCCTGCGGGTAAGCAACGAACTCGGAGTCACCTAGTGCAG”: 45200 fluorescence intensity (a.u.); for “CGCGCGTCTCGACTCCGTCCCAATCGATCGATCGATCGCGCGGAGTCACCTAGTGCAG”: 12800 fluorescence intensity (a.u.). With “CACCAGGCACCGACTGCCGTAGTGTCACCGGCCACAGTGCCGGAGTCACCTAGTGCAG” the figure was 3220 fluorescence intensity (a.u.); with “TGCGCGTCCTGCTCGCCGCTGCCCTCGCTGAGGAGCTCTCCGGAGTCACCTAGTGCAG”, 63600 fluorescence intensity (a.u.); with “ATGCTATTATATAAGAGAAAATATAATGATGCTGGCCGTGCGGAGTCACCTAGTGCAG”, 3240 fluorescence intensity (a.u.). Turning to “CCTCCACCCTCACCGGCGCCACGCCGACGCCTCCGCCCTCCGGAGTCACCTAGTGCAG”, the binding signal was 5600 fluorescence intensity (a.u.).

Turning to “CGTCGCCTCGCCTCGTCACGGCCGCCTCCGCCATCGCCTCCGGAGTCACCTAGTGCAG”, the binding signal is 6060 fluorescence intensity (a.u.). With “CAGGATGCCACGTCAGCGCCCTCTATCTCTTTCCCCTCCTCGGAGTCACCTAGTGCAG” the figure was 51300 fluorescence intensity (a.u.); with “TGGAGGGCAGTTTCGCTGACGTGGCGGTGTTGACCTAGTGCGGAGTCACCTAGTGCAG”, 34200 fluorescence intensity (a.u.); with “GCTACTAAGGAGTACTACAATATTGCATCATCGTCATCATCGGAGTCACCTAGTGCAG”, 6340 fluorescence intensity (a.u.).

Regarding “GCCACGCCCAACCCGTGTCACTGTCACGTGGGCCCCACCCCGGAGTCACCTAGTGCAG”, the binding signal is 7720 fluorescence intensity (a.u.). “TTGAATTGCCATTACAAGCAGAAACTGGGTAGCCCAGCAGCGGAGTCACCTAGTGCAG”: the binding signal was 14600 fluorescence intensity (a.u.). The same measure for “CTGCACTACGCCGCAGACGAACTGACGTGGTCGTATAAAACGGAGTCACCTAGTGCAG”: 5790 fluorescence intensity (a.u.); for “TCAGAATGCGTGTGATGTAAAAGTTCGAGAAGACTTTGTTCGGAGTCACCTAGTGCAG”: 3210 fluorescence intensity (a.u.). With “GAGGCCGGGGTCGGGGCGAGCGAGGCGAGAGGGGAGGAGGCGGAGTCACCTAGTGCAG” the figure was 4480 fluorescence intensity (a.u.); with “TCATCCCCTGATCGTCATCAGCATTCTCACCGTCGGCGCTCGGAGTCACCTAGTGCAG”, 4690 fluorescence intensity (a.u.); with “CCAGTAATCCTCCTCCTGCTGCCTCAGCTCCTCTTCTGTACGGAGTCACCTAGTGCAG”, 50800 fluorescence intensity (a.u.).
